Compound activity from PubChem BioAssay.
PNC assembly inh = inhibitors of perinucleolar compartment assembly. PC3M PTB-GFP, PNC prevalence imaging, 16 h; active compounds read low. activity change (PNC), negative = inhibition, % at 10 µM. 140,000 tested, 3.1% active. AID 2417;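 active = readout at or below -70, meaning at least 70% loss of cells showing the perinucleolar compartment, a nuclear body marking cancer cells; inconclusive = readout between -30 and a set limit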
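PC3M cells stably expressing PTB-GFP, 750–1000 cells/well, treated 16 h at 37 °C with compound (23 nl of library stock), in duplicate. After paraformaldehyde fixation and Hoechst stain, imaged at 20x; PNC prevalence scored by image analysis.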
HTT aggregate = reduces HttQ103-GFP aggregates in PC12 cells; AID 1688; Potency, µM (titrated, usually from 46.1 µM), actives largely listed as inhibitors; PC12 HttQ103-GFP aggregates, Acumen cytometry, 40 h; 220,000 tested, 1.1% active; note: nearly all actives have a fitted effect of over 60% in size
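PC12 cells stably carrying ecdysone-inducible HTT exon 1 Q103–GFP were induced with tebufenozide (100 nM final) and treated with library compounds in titration. GFP aggregates in lysates were counted by laser scanning cytometry.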
HTT ATP protect = cytoprotection in Huntington HTT-Q103 PC12 cell model; 230,000 tested, 0.14% active; PC12 HTT-Q103 induced, cytoprotection, ATP luminescence, 40 h; AID 1471; Potency, µM (doses to about 56.4 µM), actives largely listed as activators; note: nearly all actives have a fitted effect of over 45% in size
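ATP quantification (ATPlite) reports survival of PC12 cells in which tebufenozide, 100 nM final, switches on Htt exon 1 with 103 glutamines linked to GFP; compounds are titrated.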
Hits are given with their value; i = inactive; ? = inconclusive; nt = no result shown; [ ] = remark or other dose. The entries come from a sample that favours hits as a whole. Unless noted, calls come from the whole dose curve; as a rule, active = well fitted curve in the direction sought with a large enough effect; inconclusive = small, poorly fitted or top-dose-only effect, or another doubt; inactive = no such curve, though single readings can be large; an effect the other way counts as inactive or inconclusive.

SMILES	PNC assembly inh	HTT aggregate	HTT ATP protect
CCN(CC)CCN1c2ccccc2Sc2ccc3ccccc3c21	nt	i[9.22 µM]	i[10 µM]
COC(=O)c1ccccc1NC(=O)NCC1CCCO1 (configuration not stated)	-122	i	i[10 µM]
CN=C1C=CC(=C(c2ccc(N(C)C)cc2)c2ccc(N(C)C)cc2)C=C1	nt	8.9µM	i
NS(=O)(=O)c1ccc(CCN2C(=O)/C(=C\c3ccc(Cl)cc3)SC2=S)cc1	-84	?	i[10 µM]
COC(C(=O)Nc1ccc(Br)cc1F)c1ccccc1 (configuration not stated)	nt	i	i[10 µM]
CC(=O)c1cc(CN2C(=O)CCC2=O)cs1	?	i[9.22 µM]	i
COc1ccc(N2CCN(Cc3nnnn3C3CCCCC3)CC2)cc1	nt	i[9.22 µM]	i[10 µM]
c1nc2sc3c(c2c2nnnn12)CCCC3	i	10µM	i[1.9 µM]
COC(=O)Sc1nc(N2CCOCC2)c2c(c1C#N)CC(C)(C)OC2	-116	i	i
COc1ccc(Cc2nnc3c4cnn(C)c4ncn23)cc1	-86	i	i
COc1cccc(NC(=O)Cn2c(=O)n(CCC(=O)NCc3ccco3)c(=O)c3ccccc32)c1	nt	i	3.2µM
COC(=O)C1=C(C)OC(N)=C(C#N)C1c1ccco1 (configuration not stated)	?	i	i[10 µM]
O=C(O)CCS(=O)(=O)c1nc(-c2cccs2)cc(C(F)(F)F)n1	i	?	i
O=C(CCC(=O)c1cccs1)Nc1ccc(N2CCCCC2)cc1	nt	i	i
O=C(C[N+]1(CC#Cc2ccccc2)CCOCC1)c1ccccc1	nt	i	i
Cc1cccc(OCCCC(=O)NC(C)C)c1	-80.2	i	i
CCOC(=O)Cn1nc(Cc2ccccc2)c2ccccc2c1=O	?	i	i
CCOC(=O)C1=C(N)OC2=C(C(=O)CCC2)C1c1cccnc1 (configuration not stated)	-119.6	i	i
C=CCN(CC=C)Cc1ccc(C(=O)OC)o1	i	i	i
O=C(CSc1nc2c(c(=O)[nH]1)CCC2)Nc1cccc(Cl)c1	i	i	i
O=C(CSc1nnc2ccccn12)NC(=O)NC1CCCCC1	i	i	i[10 µM]
COc1ccc(C2=NOC(C(=O)O)C2)cc1 (configuration not stated)	i	i	i
Cc1c(C(=O)O)[nH]c2c1C(=O)CC(c1ccccc1)C2 (configuration not stated)	i	i	i[0.074 µM]
CC(=O)Nc1ccc(CN2CCN(C3CCCCC3)C(CCO)C2)cc1 (configuration not stated)	nt	i	i
Cc1ccc(C)c(NC(=O)c2cc3ccccn3n2)c1	i	i	i[10 µM]
SMILES	PNC assembly inh	HTT aggregate	HTT ATP protect
CCCN1C(=S)SC(C)(C)C1/[N+]([O-])=C/c1cccnc1 (configuration not stated)	i	i[9.22 µM]	i
O=S(=O)(c1ccc(Cl)cc1Cl)n1ccc2cccnc21	nt	i	i
Cc1ccc(NC(=O)Cn2cnc3c(cnn3C(C)(C)C)c2=O)cc1	-100	i	i
CC(C)CCNC(=O)c1ccc(C2SCC(=O)N2Cc2ccco2)cc1 (configuration not stated)	-110	i	i[1.9 µM]
Cc1cc(=O)oc2cc(OCC(=O)N3c4ccccc4CC3C)ccc12 (configuration not stated)	-85.0	i	i
Cc1ccc(C(=O)Nc2cccc(C(=O)O)c2)cc1	i	i	i
CCC(=O)Nc1cccc2c1C(=O)N(C)C2=O	-111	i	i[10 µM]
COc1cc(/C=C2/SC(=S)N(C)C2=O)ccc1OC(=O)c1ccco1	i	i	i[10 µM]
CCNS(=O)(=O)c1ccc(NC(=O)Nc2ccccc2OC)cc1	nt	i[9.22 µM]	i[10 µM]
O=C(COc1ccccc1)N1CCc2ccccc21	-82	i	nt
CNNC(=S)NCCC1=CCCCC1	nt	i[9.22 µM]	i[10 µM]
COCc1cc(C)nc(OCC(=O)N/N=C/c2ccc(O)cc2O)c1C#N	nt	?	i
O=C(CSc1nnnn1-c1ccc(O)cc1)Nc1cccc(S(=O)(=O)N2CCCC2)c1	i	i	i
COc1ccc(OC)c(/C=N/NC(=O)c2ccc3nc[nH]c3c2)c1	nt	i[9.22 µM]	i[10 µM]
CC(C)c1nnc(NC(=O)CCC(=O)NCc2ccco2)s1	i	i	i
Cc1ccc(-c2nnc3n2N=C(c2ccc(Br)cc2)CS3)cc1	-106	i	i
COc1ccccc1NC(=O)NS(=O)(=O)c1ccc(C)cc1	-109.7	i	i
CCOc1ccccc1NC(=O)COC(=O)CN(C)S(=O)(=O)c1ccc(C)cc1	i	i	i[0.074 µM]
CCN(CC)c1ccc(/C=C(/C#N)C(=O)NC(C)C)o1	nt	i[9.22 µM]	i[10 µM]
CCN(CC)c1ccc(-n2c(C)c(C(C)=O)c(C(C)=O)c2C)cc1	i	22µM	i[0.074 µM]
CCOC(=O)OCC1OC(C#Cc2ccc(C)cc2C)C=CC1OC(=O)OCC (configuration not stated)	nt	nt	i[10 µM]
Cc1oc(-c2ccccc2F)nc1CS(=O)(=O)CC(=O)N1CCOCC1	i	i	i
O=C(CN1C(=O)C2C3C=CC(C3)C2C1=O)NCc1ccc2c(c1)OCO2 (configuration not stated)	?	i	i[10 µM]
CCOCCCNC(=O)C(c1ccc(C)cc1)N(Cc1ccc2c(c1)OCO2)C(=O)CNC(C)=O (configuration not stated)	-100	i	i[10 µM]
CN(CCOc1ccc(Cl)cc1)c1ccc(S(=O)(=O)N2CCCCC2)cn1	i	?	i
SMILES	PNC assembly inh	HTT aggregate	HTT ATP protect
CNC(=S)N/N=C(\C)c1ccc(N2CCOCC2)cc1	-112.3	i	i[1.9 µM]
CCCCCCCCCCCC[n+]1ccc2ccccc2c1	nt	7.1µM	i
CC(C)CCn1c(-c2nonc2N)nc2ccccc21	i	11µM	i[10 µM]
Cc1ccc(-n2c(SCC(=O)NCc3ccco3)nc3sc(C)c(C)c3c2=O)cc1	i	i	i
CSc1ccccc1C(=O)NCc1ccc(F)cc1	nt	i	i
O=C(NN=C1CCCC1)c1cccs1	i	i	i[10 µM]
COc1cc(/C=C2/C(=O)N=C(N)N2C)cc(OC)c1OC	i	i	i
Nc1c(S(=O)(=O)c2cccs2)c2nc3ccccc3nc2n1CC1CCCO1 (configuration not stated)	?	0.0022µM	nt
CC(=O)SC1CC(=O)N(c2c(C)cccc2C)C1=O (configuration not stated)	nt	i[9.22 µM]	i[10 µM]
O=C(O)CCCCCCCCCCP(=O)(c1ccccc1)c1ccccc1	nt	i[9.22 µM]	i[10 µM]
N#Cc1c(NC(=O)C2CC(c3ccccc3Cl)=NO2)sc2c1CCC2 (configuration not stated)	i	i	i
COc1ccccc1NC(=O)c1c([N+](=O)[O-])c(C(C)(C)C)nn1C	nt	i[9.22 µM]	?
O=C1CCCC(c2ccccc2)N1 (configuration not stated)	i	i	nt
